Screening results as filed in PubChem BioAssay.
Only some compounds are listed: those with a hit (about 1.8% of all), similar ones and a draw of the others.
Gli-Sufu block – blocks Gli-Sufu signaling in a luciferase reporter; Sufu-KO-LIGHT fibroblasts, Gli luciferase reporter luminescence; inhibition, % at 5 µM; 340,000 tested, 0.74% active; AID 588413;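 active = inhibition above about 55%, limit read from the data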;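 note: 0% = DMSO-treated cells and 100% = wells with medium but no cells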
Jurkat NFkB inh – lowers PMA/ionomycin-induced NF-kB signal in Jurkat cells. 330,000 tested, 0.53% active. PMA/ionomycin-induced NF-kB luciferase reporter, luminescence. inhibition, % at 4 µM; in the data active = inhibition above about 50%
Beta apoptosis – beta cell apoptosis inhibition. INS-1E cytokine-induced death, ATP luminescence, 48 h; percent of positive-control rescue, neutral wells zero. protection from apoptosis, % (test concentration not listed). 300,000 tested, 0.8% active;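 active = Every replicate reaches about 75%, or at least half do and their mean reaches it too, limit read from the data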;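 note: 0% = cytokine-treated negative control wells and 100% = positive control rescue; higher means more ATP so stronger rescue from cytokine killing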
697 NFkB inh – inhibitors of the PMA/ionomycin-induced NF-kB reporter in 697 B cells | inhibition, % at 4 µM | 330,000 tested, 0.33% active | 697 B-cell NF-kB luciferase reporter, 16 h; in the data active = inhibition above about 35%
697 NFkB conf – lowers PMA/ionomycin-induced NF-kB signal in 697 B cells; 697 B-cell NF-kB luciferase, 16 h; AID 449746; shares compounds with 697 NFkB inh; 2,000 tested, 35% active; inhibition, % at 4 µM; in the data active = inhibition mostly above about 28%, no sharp cut-off; inactive = mostly below about 22%
An asterisk follows results filed as active; i = inactive; / = no result given.

SMILES	Gli-Sufu block	Jurkat NFkB inh	Beta apoptosis	697 NFkB inh	697 NFkB conf
COc1cc(NC(=O)c2cc3c(C)nc4ccccc4c3o2)cc(OC)c1OC	24	13	8	37*	44*
CC(=Nc1cccc(O)c1)c1sc2ccccc2c1O	-9	-121	-4	-185	/
COc1ccc(/C=C2\SC(=S)N(CCCC(=O)NNC(=O)c3ccccc3O)C2=O)cc1	26	4	-8	74*	69*
COc1ccc(C(=O)C2CCN(S(=O)(=O)c3ccc4c(c3)OCCO4)CC2)cc1	2	18	10	0	/
COc1cc(CN(C)Cc2cc(=O)oc3cc(C)c(Cl)cc23)ccc1OC(F)F	5	16	5	6	/
O=C(Nc1ccc(Oc2ccccc2)nc1)C1CCN(Cc2ccco2)CC1	9	1	2	15	/
O=C(CSc1nnc2c(n1)[nH]c1ccc(S(=O)(=O)N3CCOCC3)cc12)Nc1ccccc1Cl	5	9	4	12	/
COc1ccc2nc(NC(=O)c3ccccc3O)sc2c1	-93	-70	28	-309	-224
O=C(N/N=C/c1cccs1)c1cc(-c2ccncc2)nc2ccccc12	45	/	-1	/	/
COc1ccc2c(c1)CC[C@@H]1[C@@H]2CC[C@]2(C)[C@@H](C(=O)O)C[C@@H]12	3	8	2	-7	/
Cc1ccc(NC(=O)c2ccc(CNc3c(N4CCC(C)CC4)c(=O)c3=O)cc2)cc1	23	16	5	50*	16
Cc1nc2ccccc2c(=O)n1/N=C/c1ccc(O)c(O)c1O	8	8	-5	5	/
COc1ccc2nc(Sc3c([N+](=O)[O-])nc(C)n3Cc3ccccc3)[nH]c2c1	3	-9	-11	39*	47*
Cc1cc(C)c(O)c(-c2cc(C(=O)Nc3cccnc3)[nH]n2)c1	-27	-8	-4	14	/
CC1(C)CC(=O)C(N=Nc2cccc(S(=O)(=O)N3CCOCC3)c2)=C(O)C1	5	9	-3	38*	16
Cn1cc(S(=O)(=O)NCCc2ccccc2)c(=O)n(C)c1=O	-2	3	0	-25	/
Cc1ccc(/C=C/c2nc3ccccc3c(=O)[nH]2)cc1	-58	-73	10	-254	-255
COc1ccccc1NC(=O)CSc1nnc(-c2ccncc2)o1	5	-1	0	-10	/
CCOc1ccc(CNC(=O)c2cc3oc4ccccc4c3n2C)cc1	18	-60	-2	-389	-186
CCOc1ccccc1CNC(=O)c1cc2oc3ccccc3c2n1CC	13	-19	6	-280	-97
CCC(=O)Nc1ccc2c(c1)nc(CN1CCCCC1)n2C	-2	-6	1	1	/
Cc1cc(NC(=O)CCCN2C(=O)/C(=C/c3ccccc3Cl)SC2=S)no1	9	18	-2	60*	68*
Cc1cc(C)cc(NC(=S)NCc2ccc3c(c2)OCO3)c1	-29	7	-4	-11	/
O=C(CCCN1C(=O)/C(=C/c2ccccc2Cl)SC1=S)NNC(=O)c1ccccc1Cl	31	13	3	69*	65*
S=C(c1ccc(-c2ccc(Br)cc2)o1)N1CCOCC1	-70	-92	-13	-116	/
SMILES	Gli-Sufu block	Jurkat NFkB inh	Beta apoptosis	697 NFkB inh	697 NFkB conf
O=C(NCCCc1ccccc1)c1cnc2n(c1=O)CCS2	-36	-52	-5	-46	/
CCN(C(=O)CN1C(=O)NC(c2ccccc2)(c2ccc(C)c(C)c2)C1=O)C1CCCCC1 (stereo not drawn)	-2	29	-8	44*	27*
COc1cccc(CNC(=O)c2cc3c(C)nc4ccccc4c3o2)c1	8	7	41	-15	/
COc1ccc2nc(NC(=O)Nc3ccccc3OC)sc2c1	-128	-78	34	-296	-365
Cc1ccc(/C=C/c2nc3ccccc3s2)s1	-47	-106	7	-381	-277
Cc1ccc2c(c1)COc1c3ccc(C(=O)NCCO)cc3nn1-2	-47	-74	2	-252	-320
CCC1=Nc2cc(C(=O)NCc3ccco3)ccc2Sc2ccccc21	-4	38	-2	0	/
COc1cc(OC)c(/C=N/NC(N)=S)cc1Br	-9	-9	-14	55*	18*
Nc1c(-c2cccs2)cnc2c(-c3ccc(F)cc3)cnn12	-185	-147	1	-319	-358
CCc1cccc(NC(=O)c2ccc(CNc3c(N4CCCC4)c(=O)c3=O)cc2)c1	8	20	8	42*	33*
COc1cc(C2c3cc4c(cc3OC(NNC(N)=S)C2C)OCO4)cc(OC)c1OC (stereo not drawn)	45	/	/	/	/
COc1cc(C)nc(NCc2ccccc2)n1	-5	-7	-5	0	/
COc1ccc(Cl)cc1Nc1nc(C)cc(=O)[nH]1	8	-19	-2	2	/
O=C(c1cccc(S(=O)(=O)N2CCOCC2)c1)N1CCCC1	4	6	-4	36*	8
O=C(Nc1ccc(-c2noc(-c3cccs3)n2)cc1)c1cccnc1	-74	-101	99*	-289	-280
CCOc1ccc(-c2nnc(SCC(=O)Nc3cc(C)on3)o2)cc1	14	-17	0	35	41*
Cc1cc(C)c2nc(NC(=O)C3CSC4(C)CCC(=O)N34)sc2c1 (stereo not drawn)	-5	-7	-3	47*	45*
O=C(Nc1ccc2[nH]ccc2c1)c1ccc(F)cc1	-101	-85	/	-157	/
CCOC(=O)c1c(-c2ccccc2)nnn1-c1nc(OC)nc(N2CCOCC2)n1	-10	-21	-8	-47	/
C=C1C(=O)C=C[C@]2(C)C[C@@H]3OC(=O)[C@](C)(O)[C@H]3C[C@@H]12	16	42	/	-314	-198
CCCc1ccc(-c2cc(C(=O)N3CCN(c4ccccn4)CC3)c3ccccc3n2)cc1	-68	-40	9	-257	-138
O=C(N/N=C(\CC(=O)c1cccs1)C(F)(F)F)c1ccncc1	-6	7	-9	-271	-7
Cc1cccc(C)c1NC(=O)CNc1ncnc2sc(C)c(C)c12	18	12	25	-5	/
O=[N+]([O-])c1ccc(NC(=S)NCCc2ccccc2)cc1	21	5	8	-1	/
Cc1cc(C)cc(NC(=O)/C(C#N)=C/c2cn(CC(=O)NCc3ccco3)c3ccccc23)c1	35	2	101*	41*	-9
COC(=O)C1=C[C@@H](C(=O)OC)C2C3=C(C(=O)C24CCCCC4)[C@H](C)n2c(=O)n(-c4ccccc4)c(=O)n2[C@@H]3C1 (stereo partly drawn)	0	6	3	38*	14
Cc1nc2c(-c3ccc(F)cc3)cnn2c(N)c1-c1ccc(F)cc1	32	-149	5	-357	-252
Clc1ccc(OCc2cc(-c3ccccc3)no2)c(Cl)c1	-96	-123	-11	-466	-353
CC(C)[C@H](N)c1nnc(SCC(=O)c2ccc(Cl)cc2)o1	16	7	-5	58*	35*
Cc1ccccc1C(=O)Nc1ccc(-c2nnc(SC(C)C(=O)O)n2C)cc1 (stereo not drawn)	-2	-1	-2	7	/
